Results from PubChem BioAssay AID504327 (National Center for Advancing Translational Sciences (NCATS), 2011).
Among all 390,000 compounds or so, about 820 (0.21%) were called active. Not shown: some 3% with an inconclusive outcome. What follows is part of a selection rich in actives, with near analogues and random picks from the rest. Unmarked numbers belong to inactive results. Calls follow the shape of the dose curve; as a rule, active = well fitted inhibition curve with a large enough effect; inconclusive = small, poorly fitted or top-dose-only effect, or another doubt; inactive = no such curve, though single readings can be large or run the other way. Non-standard residues stand in square brackets, D forms with d. Residues, ends and D or L forms follow the SMILES beside them. Groups on a side chain read outwards from the residue. *: point of attachment. X1 = CCC(C)C(N)C1=NC(C(=O)*)CS1; Orn = NCCC[CH](N)C(=O)O

The compounds below were run against Histone acetyltransferase KAT2A (Homo sapiens) (UniProt Q92830) (assay: qHTS Assay for Inhibitors of GCN5L2). Conditions: GCN5L2 HAT assay, ThioGlo1 CoA-SH fluorescence; series mostly up to 58.9 µM; activity change, negative = inhibition: at the top concentration.
Sequence of Histone acetyltransferase KAT2A (Homo sapiens) (Q92830 whole entry, looked up): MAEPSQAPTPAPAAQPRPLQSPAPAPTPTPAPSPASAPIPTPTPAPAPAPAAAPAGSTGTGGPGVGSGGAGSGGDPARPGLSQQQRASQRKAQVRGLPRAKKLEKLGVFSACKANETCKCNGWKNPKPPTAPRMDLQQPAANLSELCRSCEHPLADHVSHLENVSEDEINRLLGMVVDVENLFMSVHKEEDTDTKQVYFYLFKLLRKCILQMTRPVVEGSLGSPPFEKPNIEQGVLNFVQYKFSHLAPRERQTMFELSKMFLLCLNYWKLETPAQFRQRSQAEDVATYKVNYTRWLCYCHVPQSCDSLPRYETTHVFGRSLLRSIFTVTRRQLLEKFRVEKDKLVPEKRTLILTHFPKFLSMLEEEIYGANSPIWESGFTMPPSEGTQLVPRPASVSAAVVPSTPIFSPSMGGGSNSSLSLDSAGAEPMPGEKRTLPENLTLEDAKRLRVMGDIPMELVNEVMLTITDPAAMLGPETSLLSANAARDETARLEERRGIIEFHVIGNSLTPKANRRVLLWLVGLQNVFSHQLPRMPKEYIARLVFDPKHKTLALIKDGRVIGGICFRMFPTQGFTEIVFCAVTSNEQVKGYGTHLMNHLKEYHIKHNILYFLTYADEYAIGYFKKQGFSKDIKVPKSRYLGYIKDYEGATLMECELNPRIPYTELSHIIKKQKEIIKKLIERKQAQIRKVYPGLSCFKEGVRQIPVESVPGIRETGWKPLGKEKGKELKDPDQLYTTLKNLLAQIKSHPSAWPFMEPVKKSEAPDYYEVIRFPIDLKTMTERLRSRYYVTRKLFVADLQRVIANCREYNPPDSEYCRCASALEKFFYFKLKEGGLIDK
From the text: Histone acetyltransferase (HAT) enzymes transfer a […] group from acetyl-coenzyme A to the epsilon-amino group of conserved lysine residues of N-terminal histone tails. Acetylation results in charge neutralization of this positively charged amino acid, decreasing interactions with the […] backbone and making the DNA more accessible for transcription. HATs have been recognized as an emerging drug target for treatment of cancer, diabetes, asthma, chronic obstructive pulmonary disease, cardiac disease, and viral infection. Protein identified with HAT activity include the […] like 2 (GCN5L2, a.ka. Histone acetyltransferase KAT2A) which acetylates histone H3 at Lys9, 14, 18, 13, and to lesser extent histones H4 and H2B. This activates transcription of the gene by modulating chromatin structure and installing the acetyllysine recognition mark for bromodomain-containing coactivator proteins.
A quantitative high throughput screen was developed to identify small molecule inhibitors. The assay is based on the principle that it measures formation of reduced CoA with the pro-fluorescent maleimide derivative ThioGlo1 that becomes fluorescent upon reaction with the free thiol of CoA.
A large number of artifacts are expected in this primary screen, compounded by the assay format (fluorescent artifacts) and by the high top concentration tested for each substance. This BioAssay data deposition should be used with caution, and counterscreen and secondary assay validation is essential since very few actives from the primary screen are expected to be true inhibitors of GCN5L2.
[2] Yasgar, et al. Compound Management for Quantitative High-Throughput Screening. JALA. 2008 Apr;13(2):79-89.
[3] Inglese, et al. Quantitative high-throughput screening: a titration-based approach that efficiently identifies biological activities in large chemical libraries. Proc Natl Acad Sci. 1;103(31):11473-8. 2006. PMID: 16864780
NIH Molecular Libraries Probe Production Network [MLPCN]
NIH Chemical Genomics Center [NCGC]
Structural Genomics Consortium (SGC)
To each well of a 1,536w plate, 3ul of GCN5L2 (final concentration 20nM, in 50mM HEPES, 0.1mM EDTA (pH 7.5), 0.01% Tween-20 buffer) are added using a Kalypsys dispenser. Only buffer is added to some wells as a control. A Kalypsys pin-tool transferred 23nl of library compound solution in DMSO to each well, as well as the control inhibit garcinol. . Following a 15 min incubation of enzyme with compounds at room temperature, 1ul mixture of ThioGlo1 (50uM final), H3(1-25) peptide (75uM final), and Acetyl-CoA (70uM final) is added. Plates are read immediately on the ViewLux (PerkinElmer) (Ex340nm/Em540nm) for a 0 min read, incubated for 20 min at room temperature, and read again on the ViewLux with the same settings. The initial read was carried out to identify compounds that are potentially fluorescent.
% is scaled to controls: 0 for no effect and ±100 for the full control effect; potency is read from the fitted curve at half-maximal effect.

Structure (SMILES) | activity change, negative = inhibition | Potency
O=C(c1cnccn1)N1CCC[C@@]2(CCN(Cc3ccncc3)C2)C1 | 7.32% | –
COc1cc(OC)cc(C(=O)NC(=S)N2CCN(c3ccc(C(F)(F)F)cc3[N+](=O)[O-])CC2)c1 | – | 2 µM (active)
Cc1ccc(C)c(NC(=O)COC(=O)Cn2c(C)csc2=O)c1 | -26.1% | –
COC(=O)CC1C(C)(C)C(OC(C)=O)C2CC3=C4CC(=O)OC(c5ccoc5)[C@]4(C)CCC3[C@@]1(C)C2=O (stereo partly drawn) | 3.09% | –
O=C1C(c2ccccn2)=[N+]([O-])c2ccccc21 | -19% | –
O=C(c1csnn1)N1CCC2(CC1)CN(c1ncccn1)C2 | -3.32% | –
CCOC(=O)C(Cc1ccc(N)cc1)N1C(=O)c2ccccc2C1=O (stereo not drawn) | -5.43% | –
CCN(Cc1ccncc1)C(=O)[C@@H](CO)c1ccccc1 | 7.28% [at 21.4 µM] | –
CC1(C)O[C@@H]2C[C@@H]3[C@H]4C[C@@H](F)C5=CC(=O)C=C[C@]5(C)[C@@]4(F)[C@@H](O)C[C@]3(C)[C@]2(C(=O)CO)O1 | -11.6% | –
Nc1ncnc2c1ncn2C1CC(O)C(CO)O1 (stereo not drawn) | – | inactive
O=C(c1cccnc1)N(c1cc2sc(=O)oc2c2ccccc12)S(=O)(=O)c1ccccc1 | – | 31.6 µM (active)
CCOC(=O)c1sc(NC(=O)CSc2nc(C)cc(C(F)(F)F)n2)c(C#N)c1C | 0% | –
CCC(C)C(N)C1=NC(C(=O)NC(CC(C)C)C(=O)NC(CCC(=O)O)C(=O)NC(C(=O)NCCCCC2NC(=O)C(CC(N)=O)NC(=O)C(CC(=O)O)NC(=O)C(Cc3cnc[nH]3)NC(=O)C(Cc3ccccc3)NC(=O)C(C(C)CC)NC(=O)C(CCCN)NC2=O)C(C)CC)CS1 (stereo not drawn) (cyclo(DNK([Ile-Glu-Leu-X1])[Orn]IFH); configuration not given here) | 12.2% | –
COc1cccc(Cn2c(=O)c(-c3cc(F)cc(F)c3)nc3cnc(OC)nc32)c1 | -18.4% | –
Cc1nc2cnc(N3CCN(C)CC3)nc2n(CCC#N)c1=O | -21% | –
CCOC(=O)C1=C(C)Nc2sc(C(=O)c3ccc(Br)cc3)c(N)c2C1c1ccc(C(=O)OC)cc1 (stereo not drawn) | -19.5% | –
CC(C)[C@H]1CC[C@@H](C)C[C@H]1O | 5.9% [at 0.501 µM] | –
COC(=O)c1sc2[nH]c(=S)n(N)c(=O)c2c1C | -14.2% | –
O=Cc1c(N2CCN(c3cccc(Cl)c3)CC2)nc2ccccn2c1=O | 0.398% | –
COc1cc2c(cc1OC)[C@@H](Cc1cc(OC)c(OC)c(OC)c1)[N+](C)(CCCOC(=O)CC/C=C/CCC(=O)OCCC[N+]1(C)CCc3cc(OC)c(OC)cc3[C@H]1Cc1cc(OC)c(OC)c(OC)c1)CC2 (stereo partly drawn) | -0.503% | –
CC1CC[C@@]23CCC4(C)[C@@]5(C)CCC6C(C)(C)C(O)CC[C@@]6(C)C5C=C[C@@]4(OC2=O)C3C1C (stereo partly drawn) | -10.8% | –
Cc1cc2nn(-c3ccc(Cl)cc3)nc2cc1NC(=O)C(C)C | 0.272% | –

Structure (SMILES) | activity change, negative = inhibition | Potency
CC(C)NC(=O)N1CC[C@@]2(CCCN(C(=O)c3ccco3)C2)C1 | -4.07% | –
CCCc1cc(=S)n2c([nH]c3ccccc32)c1C#N | – | 22.4 µM (active)
COC(=O)N1CCC[C@@]2(CCN(C(=O)NC(C)C)C2)C1 | -1.27% | –
Cc1ccc(S(=O)(=O)N2CCN(C(=O)c3ccccc3-c3nc4ccccc4s3)CC2)c(C)c1 | 1.58% | –
Cc1ccccc1CSCCNC(=O)c1ccc(N(C)S(=O)(=O)c2ccccc2)cc1 | – | 2.24 µM (active)
CC1CC2C3CCC4=CC(=O)C=C[C@]4(C)[C@@]3(F)[C@@H](O)C[C@]2(C)[C@@]1(O)C(=O)CO (stereo partly drawn) | -2.41% | –
O=C(c1ccncc1)N1CCC2(CCN(Cc3cc(C(F)(F)F)cc(C(F)(F)F)c3)CC2)CC1 | -0.448% | –
CC(C)[C@@H]1NC(=O)[C@H](Cc2ccccc2)NC(=O)[C@@H](CC(=O)O)NC(=O)CNC(=O)[C@H](CCCNC(=N)N)NC1=O | 10.5% | –
CC(=O)N1CCN(C(=O)c2cc(-c3ccc(Cl)s3)nc3ccccc23)CC1 | -8.36% | –
FC(F)(F)C1CCCN(c2nsc3ccccc23)C1 (stereo not drawn) | – | 2.82 µM (active)
CN(Cc1ccco1)c1ncncc1-c1ccoc1 | -17% | –
CCCCC/C=C\C/C=C\CCCCCCCCCC(=O)O | -12.3% | –
CCOC(=O)c1sc(=S)n2c1[nH]c(=O)c1ccc(C(=O)OC)cc12 | – | 35.5 µM (active)
O=C(Nc1ccc(O)cc1)c1ccccc1O | -15.8% | –
O=C(O)CCC(=O)O | 21.2% | –
O=c1cnc2cnc(Nc3ccccc3)nc2n1Cc1ccc(F)cc1 | -12.2% | –
c1ccc2c(Nc3ccncc3)nc(-c3ccoc3)nc2c1 | -26.1% | –
C[C@@H]1C[C@H]2[C@@H]3C[C@H](F)C4=CC(=O)C=C[C@@]4(C)[C@]3(F)[C@H](O)C[C@]2(C)[C@@]1(O)C(=O)CO | 5.37% [at 21.4 µM] | –
CNc1ncnc2ccc(-c3cccc(NS(C)(=O)=O)c3)cc12 | -6.27% | –
CC(C)C1=CC2=CC[C@@H]3[C@](C)(CO)CCC[C@]3(C)C2CC1 (stereo partly drawn) | – | inactive
Oc1ccc(Cl)c2c1CCC2 | -11.3% | –
